Screening data as filed in PubChem.
Rin1-Abl PPI inh: blocks binding of human Rin1 to Abl; TR-FRET Rin1/Abl binding, biochemical; P00519+Q13671; AID 588664; 0.4% of 360,000 active; inhibition, % at 7.35 µM; in the data active = inhibition above about 5%, passing the limit was not always enough
PAFAH1B2 FP inh: inhibitors of human PAFAH1B2 | 1.2% of 340,000 active | recombinant PAFAH1B2, FP-rhodamine activity probe, fluorescence polarization | inhibition, % at 3.39 µM;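 active = inhibition above the mean of all tested compounds plus 3 SD, cut at about 24% in these data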;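 also: 0% = enzyme with DMSO and 100% = wells lacking PAFAH1B2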
PAFAH1B3 FP inh: PAFAH1B3 (human) inhibition. Q15102. recombinant PAFAH1B3, FP-rhodamine probe, fluorescence polarization. inhibition, % at 3.39 µM. 0.28% of 340,000 active. AID 492972;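 active = inhibition above the screen-wide average of all tested compounds plus 3 SD, cut at about 25% in these data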;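 also: 0% = enzyme with DMSO only and 100% = wells lacking PAFAH1B3 protein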
pPAFAH inh: inhibitors of human plasma PAF acetylhydrolase (pPAFAH); Q13093; recombinant pPAFAH, FP-rhodamine probe fluorescence polarization; inhibition, % at 3.39 µM; 1.5% of 330,000 active;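 active = inhibition above the mean inhibition across the screen plus 3 SD, cut at about 25% in these data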;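 also: inhibitors block binding of the rhodamine activity-based probe so polarization drops; 0% = enzyme with DMSO and 100% = wells lacking pPAFAH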
PAFAH2 inh: inhibitors of human PAFAH2 | recombinant PAFAH2, FP-rhodamine activity probe, fluorescence polarization | 0.99% of 340,000 active | inhibition, % at 3.39 µM | Q99487 | AID 492956;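 active = inhibition above the mean over all tested compounds plus 3 SD, cut at about 30% in these data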;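 also: inhibitors block probe labeling of enzyme so polarization drops; 0% = enzyme with DMSO and 100% = wells lacking PAFAH2 protein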
eLon inh: inhibitors of E. coli Lon protease. purified E. coli Lon protease, fluorescence polarization. inhibition, % at 7.94 µM. 0.42% of 360,000 active. P0A9M0; in the data active = inhibition above about 13%, passing the limit was not always enough;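 also: 0% = enzyme with probe and DMSO and 100% = no enzyme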
Numbers without * were called inactive; x = no result shown. Most compounds without a hit are left out; they make up all but 3.1% or so of the library.

SMILES	Rin1-Abl PPI inh	PAFAH1B2 FP inh	PAFAH1B3 FP inh	pPAFAH inh	PAFAH2 inh	eLon inh
Cn1cnc2cc(NCc3ccc(Cl)cc3)ccc21	-0.8	42.9*	3.3	1.0	0.5	-9.5
NC(=S)n1[nH]c(-c2ccc([N+](=O)[O-])cc2)c(N=Nc2cccc([N+](=O)[O-])c2)c1=O	-3.0	26.6*	19.3	x	38.6*	5.7
Cc1[nH]c(N=Nc2ccccc2)nc1N=Nc1ccccc1	-2.6	4.2	3.5	25.4*	-2.5	-6.9
CC(C)(C)C1CCC(OC(=O)c2ccncc2)CC1 (stereo unspecified)	-5.6	0.3	11.0	1.3	-2.1	4.0
N/C(=N\OC(=O)c1ccccc1)c1cccnc1	3.4	-2.0	4.8	-1.1	-2.1	-1.6
O=C(NC1CCN(C(=O)Nc2ccc(F)cc2)CC1)c1ccccc1F	-1.7	0.1	13.2	-0.2	-7.7	-0.2
CC1C/C(=C/c2cccs2)C(=O)/C(=C/c2cccs2)C1 (stereo unspecified)	3.2	-5.9	-5.2	15.8	-5.5	-86.2
O=C(NNC(=S)Nc1cccc(C(F)(F)F)c1)c1ccc(Cl)cc1Cl	1.5	13.1	12.6	24.8*	4.3	6.8
N#CC1=C(N)NC(SCc2ccc(F)cc2)=C(C#N)C12CCCCC2	-1.5	27.6*	-6.2	0.3	4.7	-0.9
O=S(=O)(c1ccccc1)N1CCC2(CC1)OCCO2	1.1	4.2	9.2	-0.6	0.9	3.6
CC(=O)Nc1ccc(S(=O)(=O)NNC(=O)COc2cc(C)ccc2C(C)C)cc1	-1.3	3.0	8.2	0.8	0.1	5.2
Oc1ccccc1C(=S)N1CCN(C(=S)c2ccccc2O)CC1	1.8	4.4	4.6	-3.8	0.3	-5.1
O=C(CSc1ccc(Cl)cc1)N/N=C/c1ccc([N+](=O)[O-])o1	2.9	29.1*	5.7	14.4	2.9	-7.0
CCC(=O)NC(C)c1cc(Cl)c2ccccc2c1O (stereo unspecified)	0.9	5.4	-9.8	6.5	1.4	-19.3
COc1ccc(NC(=O)CN(C)C2CCCCC2)cc1Cl	-1.9	7.6	2.8	0.7	-0.1	-4.7
COc1ccc(CCNS(=O)(=O)c2cc(/C=C/C(=O)O)ccc2C)cc1OC	1.3	-0.9	8.6	2.3	8.8	-0.1
Cc1ccccc1CS(=O)(=O)Cc1ccc(C(=O)NCc2ccco2)o1	0.1	2.0	1.4	24.8*	-3.0	-3.2
CC(C(=O)O)N(C(=O)c1ccccc1)c1ccc(F)cc1 (stereo unspecified)	4.9	29.0*	9.1	5.0	-0.1	-0.9
N#Cc1c(N)nc2c3c(sc(=N)c2c1N)NC(=O)CC3c1ccccc1 (stereo unspecified)	-4.5	-5.9	7.4	28.4*	2.4	-18.0
C[n+]1ccc(C(=O)Nc2ccccc2Cl)cc1	0.1	0.5	-0.9	0.8	4.9	2.6
Cc1cccc(C)c1-n1c(C)nn(-c2ncc(C(F)(F)F)cc2Cl)c1=O	3.0	3.9	5.3	-1.7	-2.2	-3.7
COc1ccc(N2CCN(C(=O)c3ccc(Br)o3)CC2)cc1	3.5	3.7	5.7	5.5	-1.6	-9.0
Cc1cccc(NC(=O)COC(=O)c2nn(C)c(=O)c3ccccc23)c1C	1.9	4.3	0.2	1.2	5.3	-7.3
COc1cc(/C=C2/C(=N)N3C(=NC2=O)SN=C3S(C)(=O)=O)ccc1OS(=O)(=O)c1ccc(C)cc1	-0.1	22.8	-1.5	11.2	-3.4	-28.1
CCOC(=O)CSc1ncc(-c2ccc([N+](=O)[O-])cc2)[nH]1	-4.0	-0.1	2.2	31.4*	-1.6	-6.7
SMILES	Rin1-Abl PPI inh	PAFAH1B2 FP inh	PAFAH1B3 FP inh	pPAFAH inh	PAFAH2 inh	eLon inh
CCC(C)(C)C1CCc2[nH]nc(C(=O)NCCNC(=O)OC(C)(C)C)c2C1 (stereo unspecified)	5.6	27.7*	2.4	4.7	3.9	-4.0
N#Cc1c(-c2c(Cl)cccc2Cl)noc1/C=C/Nc1ccc(C(=O)O)cc1	-1.1	-2.2	-7.8	24.6*	22.0	-18.2
CCC(C)C(=O)Nc1nc(C)c(-c2csc(Nc3cc(OC)ccc3OC)n2)s1 (stereo unspecified)	-2.4	12.1	16.0	31.8*	-5.3	-11.0
CCCn1cnc2cc(NCc3ccc(Br)cc3)ccc21	-3.4	36.9*	5.7	10.2	1.4	3.5
N#CCC(=O)Nc1ccc(C(=O)OCC(=O)Nc2ccc3ccccc3c2)cc1	-0.4	-25.6	-31.3	32.6*	-1.8	-28.4
CCCCn1nnnc1C(c1cc2ccccc2o1)N(C)Cc1ccc(Cl)cc1 (stereo unspecified)	x	x	x	x	x	4.5
O=S(=O)(Nc1ccc(Cl)cc1)c1ccc2c(c1)CCO2	-1.8	19.7	-5.1	31.6*	0.2	2.5
Clc1ccc(CNc2ncnc3[nH]ncc23)cc1Cl	2.5	7.8	14.0	x	2.6	-15.8
CC1CCN(S(=O)(=O)c2ccc3[nH]c(=O)c(=O)[nH]c3c2)CC1	-1.3	60.3*	3.3	2.5	-8.2	-4.1
O=C(c1ccccc1)n1c(=O)c(F)cn(COCCBr)c1=O	0.0	5.8	13.5	-3.5	9.7	-10.6
Cc1cc(C)nc(SCc2ccc(C(=O)N/N=C/c3cccc(O)c3O)cc2)n1	1.9	21.1	36.9*	32.2*	0.2	-4.4
Cc1cccnc1NC(=O)CSc1ncnc2sc(C)c(C)c12	-1.5	-0.3	-0.5	3.1	9.9	-37.1
COc1ccc(O)c(/C=N/NC(=O)c2ccc(CSc3nc(C)cc(C)n3)cc2)c1	-0.4	15.8	8.8	27.0*	1.2	-6.5
C=CCn1c(-c2cccn(Cc3ccc(Cl)cc3Cl)c2=O)n[nH]c1=S	4.9	29.1*	5.1	-6.1	2.2	1.6
COc1ccc(CNC(=O)COC(=O)CCOc2ccccc2)cc1	5.1	-1.1	-5.6	13.2	-7.7	-12.4
CCOC(CCn1ccc(O)c(Cc2ccc(Cl)cc2)c1=O)OCC	2.2	6.1	5.4	4.1	3.8	7.3
O=c1cc(-c2ccc(Cl)c(Cl)c2)[nH][nH]1	-2.0	5.8	-1.4	25.9*	-4.1	7.4
COc1ccc(-c2coc3c(C)c4oc(=O)c(CCC(=O)O)c(C)c4cc23)cc1	5.0	3.7	4.7	25.0*	7.0	-24.9
O=C(COC(=O)c1cc(S(=O)(=O)NCc2ccccc2)ccc1O)NCc1ccccc1	2.7	14.6	8.2	10.4	8.2	9.5
NC(=O)c1ccc(N=Cc2ccc([N+](=O)[O-])s2)cc1	-0.1	8.4	12.9	13.8	59.6*	-20.1
COc1ccc(-c2csc(NC(=O)c3ccccc3F)n2)cc1	0.1	-2.0	11.5	0.7	-6.8	-18.9
CCOC(=O)C/C(C)=N\Nc1nc(-c2ccccc2)cs1	1.8	0.9	4.1	25.7*	3.3	12.0
